Assay outcomes from PubChem BioAssay.
TROY signal inh = inhibitors of TROY-dependent NF-kB signaling | Q293 LMP1-TROYcd NF-kB luciferase reporter, 4 h | inhibition, % at 10 µM | hit rate 0.98% among 360,000;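 active means compounds whose plate-normalised and pattern-corrected inhibition of the luciferase reporter signal at the single screening dose is 50% or more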
KKLEB tox = counter-screen for CF NF-kB inhibitors: cytotoxicity; KKLEB CF airway cells viability, ATPlite luminescence, overnight; stronger effect = lower value; cells stimulated with P. aeruginosa culture filtrate; activity change (cytotoxicity), % at 5 µM; hit rate 0.36% among 360,000; AID 602141;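 active means corrected activity change at or below -50% at 5 µM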
CF NFkB inh = inhibitors of cystic fibrosis induced NF-kB. KKLEB NF-kB-GFP reporter, PAF-induced, GFP fluorescence overnight. inhibition, % at 5 µM. hit rate 0.86% among 360,000;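 active means at least 50% inhibition at 5 µM, scaled per plate between neutral and stimulator controls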;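 further: PAF is a Pseudomonas aeruginosa culture filtrate used as stimulus; plate controls were PAF-stimulated DMSO wells for no effect and unstimulated DMSO wells for full effect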
EWS-Fli block = inhibitors of EWS/Fli oncoprotein transcriptional activity | A673 NR0B1-luciferase reporter, viability-normalised | inhibition, % at 12.6 µM | hit rate 0.67% among 350,000 | AID 651661;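 active means mean inhibition of at least 50% after viability correction, with every replicate also passing that limit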;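 further: firefly luciferase signal divided by Alamar Blue viability fluorescence both relative to DMSO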
LGR2 inh = inhibitors of bursicon-induced Drosophila LGR2 receptor cAMP signaling; inhibition, % at 9.99 µM; HEK293 LGR2, CRE-luciferase, bursicon-stimulated, 4 h; hit rate 0.35% among 380,000; AID 720647;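 active means drop in luminescence signal, shown as inhibition above about 50% in the replicate tests, limit read from the data, passing the limit was not always enough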;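 further: agonist challenge used bursicon conditioned medium at about half maximal strength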
TWEAK Fn14 block = inhibitors of TWEAK-Fn14 interaction signaling; inhibition, % at 10 µM; hit rate 2% among 360,000; AID 1159606; TWEAK-stimulated Fn14 reporter cells, luciferase luminescence, 8 h; in the data active means inhibition above about 50%
* marks the source's active call; other numbers are inactive results; . = not tested or not shown; ! = a repeat was not active. Most compounds without a hit are left out; they make up all but 2.6% or so of the library.

SMILES	TROY signal inh	KKLEB tox	CF NFkB inh	EWS-Fli block	LGR2 inh	TWEAK Fn14 block
COc1ccc(CNc2nc3ccccc3n2CCN2CCCCC2)cc1	9	-13	4	10	-1	-26
Cc1ccnc(NC(=O)c2oc3ccccc3c2C)c1	2	-27	-24	48	33	51*
C[C@H]1CN([C@@H](C)CO)C(=O)c2cccc(NC(=O)Nc3ccc(C(F)(F)F)cc3)c2O[C@H]1CN(C)C(=O)Nc1ccc(F)cc1	.	.	.	-5	13	.
COC(=O)c1[nH]c2c(c1C)C(=O)CC(c1cccc(OC)c1)C2 (stereo unspecified)	7	4	20	60*	-7	18
CCOC(=O)c1cccc(NC(=O)/C=C/c2ccc3c(c2)OCO3)c1	51*	-2	-11	.	-67	70*
O=C(N/N=C/c1cn(-c2ccccc2)nc1-c1cccs1)c1ccccc1F	-4	2	-33	.	.	21
NC(N)=N/N=C/c1ccccc1	-12	-3	11	.	.	15
COc1ccc(C2CC(=O)c3sc(NC(C)=O)nc3C2)cc1 (stereo unspecified)	62*	2	-14	.	-12	72*
Cc1ccccc1CC(=O)NC1CCCCCC1	-21	-3	-6	-2	-1	87*
Cc1ccc(S(=O)(=O)N2[C@@H](c3ccc(Cl)cc3)C(C(=O)O)=CC[C@H]2c2ccc(Cl)c(Cl)c2)cc1	63*	23	2	3	0	26
C/C(=C/c1ccccc1)C(=O)N1CCC(C)CC1	-29	-9	2	-18	-2	-8
Cc1csc(NC(=O)C2CCCCC2C(=O)O)n1 (stereo unspecified)	-2	-8	4	.	.	-10
CC(=O)c1c(C)[nH]c(C(=O)Nc2ccc(N3CCCCCC3)cc2)c1C	46	14	-33	25	-6	72*
COc1ccc2c(c1)-c1c(ssc1=S)C(C)(C)N2C(=O)CSC1=NCCS1	45	3	21	.	.	44
CC(C)Sc1nc(SCC(=O)NCc2ccco2)c2c3c(sc2n1)COC(C)(C)C3	79*	2	-2	.	.	79*
CC=Cc1ccc2n(c1=O)C[C@@H]1[C@@H](CO)[C@H](C(=O)NCc3ccccn3)N(CCC)[C@H]21 (mixture of isomers)	.	.	.	11	-5	.
CC(=O)c1cccc(NC(=O)c2cc(-c3ccco3)nc3ccccc23)c1	19	-8	-22	-3	12	65*
COc1cc(SC)ccc1C(=O)Nc1ccc(Cl)cn1	74*	-69*	-17	84*	100*	91*
Cc1nn(-c2nc3ccccc3s2)c(C)c1Oc1ccccc1O	62*	-2	-5	.	.	47
COc1ccc(CC(C(=O)Nc2cccc(F)c2)c2nn[nH]n2)c(OC)c1 (stereo unspecified)	65*	4	-3	.	.	51*
Cc1ccccc1C(=O)NC1CCN(C(=O)NCc2ccccc2)CC1	-19	2	0	2	17	1
C[C@@H](NC(=O)C[C@@H]1C[C@H]2c3cc(NC(=O)NC4CCCC4)ccc3O[C@H]2[C@@H](CO)O1)c1ccccc1	.	.	.	4	-2	.
CC(=O)c1cccc(-c2ccnc3c2CC(C(=O)NCCc2ccccc2)O3)c1 (stereo unspecified)	6	-2	-10	54*	-1	24
c1cnc2c(c1)ccc1cccnc12	-2	7	-31	62*!	2	-19
CS(=O)(=O)N(CC(=O)N/N=C/c1cccc2c1OCCO2)c1ccccc1Br	-7	-3	9	.	.	-13
SMILES	TROY signal inh	KKLEB tox	CF NFkB inh	EWS-Fli block	LGR2 inh	TWEAK Fn14 block
COc1ccc(NC(=O)c2noc3c2CCC3)cc1	-20	2	4	.	.	58*
O=C(Cc1ccncc1)NCC[C@@H]1CC[C@H](NC(=O)C2CCCC2)[C@H](CO)O1	.	.	.	-4	6	.
NC(=N\N=Cc1ccco1)/C(N)=N/N=Cc1ccco1	-12	-4	5	-58	0	72*
O=c1c2c3c(sc2ncn1/N=C/c1ccc([N+](=O)[O-])o1)CCCC3	13	-1	0	.	-3	64*
O=C(CN1C(=O)c2ccccc2S1(=O)=O)Nc1ncc(Cl)cc1Cl	55*	-8	12	58*	69*	75*
COc1ccc(NC(=O)Nc2ccc3c(c2)C(=O)N([C@H](C)CO)C[C@H](C)[C@H](CN(C)S(=O)(=O)c2ccc(OC)cc2)OCCCC[C@@H](C)O3)cc1	.	.	.	-14	2	.
